Beta apoptosis – blocks beta cell apoptosis; INS-1E cytokine-induced death, ATP luminescence, 48 h; percent of positive-control rescue, neutral wells zero; protection from apoptosis, % (test concentration not listed); 300,000 compounds, 0.8% hits; AID 435005;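 active means Every replicate reaches about 75%, or at least half do and their mean reaches it too, limit read from the data; inconclusive means At least half of replicates reach the limit but their mean does not; inactive means Under half of replicates reach the limit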;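 further: higher means more ATP so stronger rescue from cytokine killing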
Mdm2-MdmX inh – human Mdm2/MdmX binding inhibition; O15151+Q00987; SaOS-2 split-luciferase Mdm2/MdmX complementation, luminescence; inhibition, % at 8 µM; 330,000 compounds, 3% hits; AID 485346;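 active means inhibition of at least 50% at 8 µM in the primary screen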
Target sequence (O15151 whole entry, looked up): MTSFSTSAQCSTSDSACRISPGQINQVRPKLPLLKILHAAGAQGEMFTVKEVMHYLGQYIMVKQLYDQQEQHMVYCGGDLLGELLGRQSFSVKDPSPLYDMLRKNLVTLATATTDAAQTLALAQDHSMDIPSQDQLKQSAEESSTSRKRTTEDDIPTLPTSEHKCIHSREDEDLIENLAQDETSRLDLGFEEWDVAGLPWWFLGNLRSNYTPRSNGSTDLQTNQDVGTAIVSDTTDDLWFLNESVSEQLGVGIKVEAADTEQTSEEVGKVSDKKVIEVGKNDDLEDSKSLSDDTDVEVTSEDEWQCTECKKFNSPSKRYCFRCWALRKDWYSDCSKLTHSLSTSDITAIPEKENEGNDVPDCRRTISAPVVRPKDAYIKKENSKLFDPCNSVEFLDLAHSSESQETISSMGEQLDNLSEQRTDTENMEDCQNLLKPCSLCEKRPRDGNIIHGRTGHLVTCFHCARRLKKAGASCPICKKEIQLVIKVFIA
Target sequence (Q00987 whole entry, looked up): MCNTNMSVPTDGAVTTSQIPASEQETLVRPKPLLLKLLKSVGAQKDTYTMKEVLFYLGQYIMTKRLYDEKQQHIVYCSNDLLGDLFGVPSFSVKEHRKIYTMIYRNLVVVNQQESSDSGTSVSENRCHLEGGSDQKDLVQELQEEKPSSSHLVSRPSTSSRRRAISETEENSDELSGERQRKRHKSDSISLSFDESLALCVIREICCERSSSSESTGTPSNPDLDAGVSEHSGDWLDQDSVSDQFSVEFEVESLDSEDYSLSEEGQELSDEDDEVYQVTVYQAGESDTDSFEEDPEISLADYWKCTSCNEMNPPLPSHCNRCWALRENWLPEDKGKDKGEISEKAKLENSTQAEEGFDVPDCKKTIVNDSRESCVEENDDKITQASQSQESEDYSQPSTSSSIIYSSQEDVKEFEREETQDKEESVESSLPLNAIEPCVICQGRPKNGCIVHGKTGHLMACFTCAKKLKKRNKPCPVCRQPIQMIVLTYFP
Calb FLC – affects C. albicans growth with fluconazole; C. albicans CaCi-2 (fluconazole-resistant clinical isolate) + fluconazole, Alamar Blue growth, 48 h; growth inhibition, % (no concentration beside the values); 300,000 compounds, 0.57% hits; AID 1979;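 active means growth inhibition above about 58% in most replicates, limit read from the data, passing the limit was not always enough; inconclusive means exactly half the replicates above a set limit; inactive means most replicates below a set limit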;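 further: all wells also contain fluconazole at 8 µg/ml as a sub-toxic cotreatment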
CSC inhib – blocks cancer stem cells; AID 2717; 300,000 compounds, 1.1% hits; inhibition, % at 7.5 µM; cancer stem cell-like cells viability, luminescence; in the data active means inhibition above about 75%; inconclusive means no clear call, values can overlap the other calls; tested in HMLE shEcad cells
MPTP block – permeability transition pore inhibition; inhibition, % at 10 µM; isolated mouse mitochondria, Ca2+ swelling absorbance, 30 min; AID 602449; 360,000 compounds, 1.4% hits;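 active means inhibition of 50% or more, scaled per plate between neutral and stimulator controls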
Hits are given with their value; 0 = inactive; ? = inconclusive; - = not tested or not shown. In the library only some 4.8% were active in any assay of this set; here they are far more common.

SMILES	Beta apoptosis	Mdm2-MdmX inh	Calb FLC	CSC inhib	MPTP block
CCN(CC)C(=O)CNC(=O)c1nn(-c2ccc(OC)c(Cl)c2)c(=O)c2ccccc12	0	0	0	0	0
CC(=O)Nc1ccc(C2=NNC(=Nc3ccc(S(=O)(=O)N4CCOCC4)cc3)SC2)cc1	0	0	0	0	0
Cc1ccc(CNc2cnn(C34CC5CC(CC(C5)C3)C4)c(=O)c2Cl)cc1	0	0	0	78.3	0
CCc1noc(C)c1C(=O)Nc1nnc(C(CC)CC)s1	0	0	-	0	0
CC(C)(C)Cc1c(-c2ccc(C#N)cc2)nc2ccc(Cl)cn12	-	-	-	-	0
COC(=O)c1ccc(C(=O)OC)c(NC(=O)C2CC(=O)N(C3CCCC3)C2)c1 (stereo unspecified)	-	-	-	-	0
CCc1nc(N2CCN(Cc3ccc4c(c3)OCO4)CC2)c2oc3ccccc3c2n1	0	0	0	81	0
CC(=O)NC(c1ccco1)c1cc(Cl)c2cccnc2c1O (stereo unspecified)	-	-	-	-	0
CCCCn1c(C)nc2cc(S(=O)(=O)N3CCOCC3)ccc21	0	0	-	0	0
COc1ccc(-n2sc3c(c2=S)-c2cc(OC)ccc2NC3(C)C)cc1	0	0	0	129	0
OCC[C@H]1C[C@@H](O)[C@H](O)[C@@]2(CCCCO2)O1	0	0	0	0	0
O=c1cc(N2CCCCC2)c(-c2ccccc2)nn1Cc1ccc(Cl)cc1Cl	0	0	0	82.7	0
CN(C)S(=O)(=O)c1cccc(N=C2NN=C(c3ccccc3)CS2)c1	90.8	-	-	0	-
COc1ccccc1N1CCN(Cc2ccc(OC)c(OC)c2OC)CC1	0	0	0	0	0
Nc1ccn(CCCN2CCN(C(=O)C3CC3)CC2)c(=O)n1	-	-	-	-	0
CC1CCC2C(=O)N(c3ccc(NC4CCCCC4)c([N+](=O)[O-])c3)C(=O)C2C1 (stereo unspecified)	0	0	0	76.1	0
FC(F)(F)c1cccc(NC(=S)NNC(=S)Nc2cccc(C(F)(F)F)c2)c1	97	0	0	110	-
Cc1cc(NCCCn2ccnc2)n2nc(C)c(-c3ccc(Cl)cc3)c2n1	0	0	0	124.7	0
Cc1ccc(S(=O)(=O)Nc2ccc(-c3nnc(SCc4ccccc4Cl)o3)cc2)cc1	0	0	0	87.7	0
CCOc1cc(/C=N/N=C(N)N)ccc1OCc1ccc(Cl)cc1	0	-	104.7	105.6	0
CCN(c1ccccc1)S(=O)(=O)c1ccc(C(=O)Nc2nnc(C3CC3)o2)cc1	0	0	78.6	0	0
CC(=O)c1cccc(-c2ccnc3c2CC(C(=O)Nc2cccc(OC(F)(F)F)c2)O3)c1 (stereo unspecified)	-	-	-	-	0
O=[N+]([O-])c1ccc(/C=N/Nc2cc(Cl)nc(-c3ccccc3)n2)cc1	0	0	0	0	0
CCc1nc2c(OCC(=O)c3ccc(Cl)cc3Cl)cccn2c1N(C)C(=O)c1cccs1	-	-	-	-	0
C=C(C)C(O)Cc1c(OC)ccc(C(=O)/C=C/c2ccc(O)cc2)c1O (stereo unspecified)	-	0	-	-	0
SMILES	Beta apoptosis	Mdm2-MdmX inh	Calb FLC	CSC inhib	MPTP block
Cc1nn(-c2ccccc2)c2nc(N)c(C#N)c(-c3ccc(C(C)(C)C)cc3)c12	0	0	0	94	0
O=C(Nc1nc2ccc(SC(F)F)cc2s1)c1ccc(NS(=O)(=O)c2ccc(F)c(F)c2)cc1	0	0	?	79	0
CC(C)C[C@H]1CN=C(Nc2ccccc2)N1CCc1ccc(F)cc1	90	0	-	0	0
O=C(Nc1ccccc1)Nc1sccc1-c1nc2ccccc2s1	0	0	0	0	0
CN1C(=O)/C(=C/c2cn(CC(=O)N3CCCCC3)c3ccccc23)NC1=S	0	0	112	0	0
CCc1nc2ccccc2c(C(=O)Nc2cccc(C)c2)c1C	0	0	0	0	0
CCc1nc(N2CCCCC2C)c2oc3ccccc3c2n1 (stereo unspecified)	0	0	0	102	0
Cc1ccc(NC(=O)CCC(=O)NN=Cc2ccc(C)o2)c(C)c1	-	-	-	-	0
COc1cccc(-c2cc(C(=O)Nc3ccncc3)c3ccccc3n2)c1	0	0	0	0	0
CC(=O)N1c2ccc(S(=O)(=O)N3CCC(C(=O)N4CCN(c5cccc(C(F)(F)F)c5)CC4)CC3)cc2CC1C (stereo unspecified)	92	0	0	0	0
C/C(=N\OCc1ccc(C#N)cc1)c1cc2ccccc2o1	0	0	77.7	0	0
CCCOc1cccc(C2C(C(=O)c3ccc(C)o3)=C(O)C(=O)N2c2nc(C)c(C(C)=O)s2)c1 (stereo unspecified)	0	0	0	0	0
COc1cc(C)ccc1S(=O)(=O)NC(=O)C1(C)CCN1C(=O)COc1ccc(Cl)cc1 (stereo unspecified)	-	-	-	-	0
CC(OC(=O)c1oc2ccccc2c1COc1ccccc1)C(N)=O (stereo unspecified)	-	0	109.2	0	0
NCCCn1c(C(=O)c2cc(Cl)c(N)c(Cl)c2)c2ccc(C(F)(F)F)cc2[n+]1[O-]	0	0	0	0	0
C=CCN(CC=C)S(=O)(=O)c1ccc(C(=O)Nc2nnc(COC)o2)cc1	0	0	114.0	0	0
COc1cc(-c2nc(-c3ccc(NC(=O)c4ccc(Br)o4)cc3)no2)cc(OC)c1OC	0	0	0	76.9	0
CSc1nc2cc(Oc3cccc(Cl)c3Cl)c(Cl)cc2[nH]1	0	0	-	103	0
CCCC[n+]1ccn(C2=C([O-])c3ccccc3C(=O)/C2=N\S(=O)(=O)c2ccc(Br)cc2)c1	90	0	0	0	0
COc1ccc(-c2sc3ccc(N4CCOCC4)cc3c2C#CC(C)(C)O)cc1	0	0	-	87.1	0
Cc1ccc(-c2nc3sc(C#N)c(N)n3c(=O)c2C#N)cc1	0	0	111	0	0
Cc1ccc(-n2c(-c3ccc(Br)cc3)c[n+]3c2CCc2ccc4cccnc4c2-3)cc1	133.1	-	98.9	0	0

Compound activity as filed in PubChem BioAssay.
